Our source for the inhibition values is PubChem BioAssay AID488857 (Sanford-Burnham Center for Chemical Genomics, 2010).

About 560 (40%) of roughly 1,400 compounds were called active. The set was probably picked from earlier hits. Some of the results follow. A number with no mark means an inactive call.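 The calls were made as follows: active = mean inhibition over duplicate tests at 10 µM above 50%; inactive = the rest.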

The experiment can be described thus: ASC/caspase-1 reporter retest in S. cerevisiae at one dose, specificity check for NALP1 project (AID 488857). To be noted: S. cerevisiae ASC/Caspase-1, beta-galactosidase luminescence, 24 h; at 10 µM; hits give high values.
Consider `CN(C)Cc1ccccc1COc1ccccc1`, for which the inhibition was 31.8%.
Take `O=S(=O)(CC12C3C4C5C1C2C(Br)(C43)C51OCCO1)c1ccccc1` (stereo unspecified): the inhibition was 38.5%.
The result for `CCCN1CCN(CCCNC(=O)CCNC(=O)Cn2ccc3ccccc3c2=O)CC1` reads 35.4%; that for `C1=CC2CC1CC2CN1CCN(Cc2ccccc2)CC1` (stereo unspecified), 48.8%.
The result for `CCN1CCN(c2cc(C(C)C)nc3c(-c4ccccc4)c(C)nn23)CC1` reads 52.5% (active); that for `Cc1cccc(C)c1NC(=O)CSc1nc2ccccc2c(=O)[nH]1`, 34.6%.
The result for `CC1CCN(C(=O)/C=C/c2ccc(C(C)(C)C)cc2)CC1` reads 63.4% (active); that for `CCOC(=O)C1=NN(C(=O)c2ccc(C)cc2)C(O)(c2ccc(Cl)cc2)C1` (stereo unspecified), 50.6% (active); that for `Cc1ccc(OCCCCN(C)Cc2ccccc2)c(Br)c1`, 54.8% (active).
As to `Nc1c(Cl)ncnc1N/N=C/c1ccccn1`, the inhibition is 85.2% (active).
For the compound `CN(C)/C=N/n1cnc2ccccc2c1=O`, the inhibition was 32%.
The result for `CCN(C(=O)COC(=O)c1cccnc1Nc1cccc(C(F)(F)F)c1)C1CCS(=O)(=O)C1` (stereo unspecified) reads 29.9%.
The result for `Cc1ccc(/C(N)=N/OC(=O)c2ccc3c(c2)OCO3)cc1` reads 86.8% (active).
Consider `O=C(NCCCN1CCc2ccccc2C1)Nc1ccc(Br)cc1`, for which the inhibition is 43.3%.
The result for `CCOc1ccc(C(=O)Nc2ccc(-c3nc4ccccc4[nH]3)cc2)cc1[N+](=O)[O-]` reads 39.4%.
The result for `CCc1cccc(CC)c1NC(=S)NCCc1c(C)[nH]c2ccccc12` reads 50.6% (active); that for `c1ccc(-c2noc(-c3ccccc3-c3ccccc3)n2)cc1`, 23.6%; that for `Cc1nc(NC(=O)/C=C/c2ccccc2)n[nH]1`, 48.2%.
Consider `O=C(CN1CCSC1=NCc1ccccc1)c1ccc(Cl)c(Cl)c1`, for which the inhibition was 61% (active).
The result for `Cc1ccc(CC(=O)Nc2ccccc2-c2ccccc2)cc1C` reads 34.3%; that for `COc1cccc(N2CCN(C3CCCC(C)C3)CC2)c1` (stereo unspecified), 38%.
The result for `COC(=O)c1cc(=O)n(-c2c(Cl)cc(C(F)(F)F)cc2Cl)[nH]1` reads 34.8%; that for `Cc1ccc(OCCCCN2CCCCC2)c(Br)c1`, 62.1% (active).
On to `CC1(O)N(Cc2ccccc2)C(=O)OC12CCCCC2` (stereo unspecified), for which the inhibition was 45.9%.
The result for `O=C(COc1ccc(Br)cc1Br)NC(=S)Nc1cccc(CO)c1` reads 59.8% (active); that for `CCn1c2ccccc2c2cc(NC(=O)c3ccc(C)c([N+](=O)[O-])c3)ccc21`, 45.8%; that for `FC(F)Oc1ccc(/C=N/c2c(-c3ccc(OC(F)F)cc3)nc3n2CCS3)cc1`, 47.1%.
The result for `COc1ccc(OCCCC(=O)Oc2ccc(OC)cc2)cc1` reads 50.5% (active); that for `Cc1nc2c(=O)n(C)c(=O)n(C)c2nc1Cl`, 25.6%; that for `O=c1sc(Nc2ccccc2)nc2ccsc12`, 77.2% (active).
`Cc1[nH]n(-c2ccccc2)c(=O)c1C(C[N+](=O)[O-])c1ccc(Br)cc1` (stereo unspecified): the inhibition was 79% (active).
The result for `COc1ccc(CC2(C)OC(c3ccc(C)cc3)=NN2C(C)=O)cc1` (stereo unspecified) reads 59% (active).
Take `CN(C)CCN(Cc1ccccc1)c1nccc(N(C)C)c1C#N`: the inhibition was 26.8%.
The result for `Cc1cccc(NC(=O)c2ccc(C3SCC(=O)N3CCc3ccccc3)cc2)c1C` (stereo unspecified) reads 60.8% (active); that for `O=C(NCc1ccco1)c1cnn2c1NC(c1ccc(Br)cc1)CC2C(F)(F)F` (stereo unspecified), 63.1% (active); that for `CC(=O)Nc1cccc(OCCCNC(=O)C2CCC2)c1`, 39.1%.
The result for `CCCOc1ccc(C(=O)NC(C)C(=O)O)cc1` (stereo unspecified) reads 40.4%.
The result for `Clc1ccc(Cn2c(/C=C/c3ccco3)nc3ccccc32)cc1` reads 46.5%.
Consider `CSc1sc(C(=O)N2CCc3ccccc32)cc1S(=O)(=O)C(C)C`, for which the inhibition was 30%.
The result for `COc1ccc2c(c1)C1=NN(/C(C)=C/C(C)=O)C(c3ccc(F)cc3)C1CC2` (stereo unspecified) reads 45.9%.
The result for `CCC1(CC)Cc2ccccc2C(Nc2c(C)n(C)n(-c3ccccc3)c2=O)=N1` reads 18.9%.
Take `CCNc1ccc(Br)cc(C(=O)/C=C/c2c(Cl)cccc2Cl)c1=O`: the inhibition is 42.6%.
The result for `O=C1Cc2ccccc2C(=O)N1OCc1ccc(Cl)cc1Cl` reads 29.5%.
The result for `O=[N+]([O-])c1ccc(NC(=S)NCCc2ccc(F)cc2)cc1` reads 96.3% (active); that for `CS(=O)(=O)n1nc(-c2ccc(Cl)cc2)nc1SCc1ccccc1`, 48%.
Turning to `Clc1ccc2c(N/N=C/c3ccccc3Br)ccnc2c1`, the inhibition is 31.4%.
Regarding `O=C(CCSCc1cccc(Cl)c1)NCCc1ccccc1`, the inhibition was 64.2% (active).
The result for `CCCNC(=O)c1nnsc1S(=O)(=O)c1ccc(Cl)cc1` reads 91% (active); that for `COc1ccc(/C=N/OC(=O)Nc2ccccc2)cc1[N+](=O)[O-]`, 32.5%; that for `CCCn1nc(NC(=O)c2ccccn2)c2cc3cc(C)ccc3nc21`, 16.4%.
The result for `COC(=O)c1ccc(Oc2ccc(S(=O)(=O)N3CCCCC3)cc2N)cc1` reads 97.8% (active); that for `COc1ccc(NC(=O)CC2Sc3ncnn3C2=O)cc1` (stereo unspecified), 75.8% (active); that for `CCCCC(C(=O)NC1CCCC1)N(Cc1ccco1)C(=O)Cn1nnc(-c2ccc(F)cc2)n1` (stereo unspecified), 31.1%.
The result for `O=C(Nc1ccc2nc3ccccc3nc2c1)c1ccccc1` reads 90.7% (active); that for `c1ccc(-c2ccc(-c3cn4c(n3)CCC4)cc2)cc1`, 93.3% (active).
On to `O=C1CC(c2ccccc2Cl)CC(O)=C1C=Nc1ccccc1` (stereo unspecified), for which the inhibition was 61.9% (active).
The result for `c1ccc2c(Nc3nc(N4CCOCC4)c4ccccc4n3)cccc2c1` reads 95% (active); that for `Clc1ccc(SCCCCN2CCOCC2)cc1`, 36.5%.
The result for `COc1ccc2c(c1)NC(=O)CC(c1ccccc1)=N2` reads 43.8%.
In the case of `Cc1cc(N/N=C/c2ccccc2Cl)nc(NCc2ccccc2)n1`, the inhibition was 52.2% (active).
The result for `CC1(C)NC(=O)N(CCCCOc2ccc3ccccc3c2Cl)C1=O` reads 48.8%.
The result for `COc1ccc(/C=N/NC(=O)c2csc(-n3nc(C)cc3C(F)(F)F)n2)cc1` reads 36.5%; that for `CCOC(=O)c1c(C(F)(F)C(F)(F)C(F)(F)C(F)(F)F)n[nH]c1C`, 25.5%; that for `O=C(C[n+]1ccc(C(=O)N/N=C/c2ccc(OCc3ccccc3)cc2)cc1)c1ccccc1`, 54.6% (active).
The result for `O=C(N/N=C/c1ccncc1)c1cc2ccccc2o1` reads 41.4%; that for `CCC(C)(C)NCC(=O)Nc1ccc(OC(F)(F)F)cc1`, 27.4%.

The inhibition is how much of the control response was suppressed.
